The values below come from ChEMBL document CHEMBL1961873, “Compounds: GSK PKIS; Assays: Nanosyn kinase panel” (2012).

Assay [1] deals with Serine/threonine-protein kinase 26 (Homo sapiens) (UniProt Q9P289). Conditions: at 1 µM.
For assay [2], the target named is Serine/threonine-protein kinase PAK 1 (Homo sapiens) (UniProt Q13153). Conditions: at 0.1 µM.
The target is the same in assay [3]. Conditions: at 1 µM.
The target of assay [4] is Serine/threonine-protein kinase PAK 2 (Homo sapiens) (UniProt Q13177). As to conditions: at 0.1 µM.
Sequence of Serine/threonine-protein kinase PAK 2 (Homo sapiens) (Q13177 whole entry): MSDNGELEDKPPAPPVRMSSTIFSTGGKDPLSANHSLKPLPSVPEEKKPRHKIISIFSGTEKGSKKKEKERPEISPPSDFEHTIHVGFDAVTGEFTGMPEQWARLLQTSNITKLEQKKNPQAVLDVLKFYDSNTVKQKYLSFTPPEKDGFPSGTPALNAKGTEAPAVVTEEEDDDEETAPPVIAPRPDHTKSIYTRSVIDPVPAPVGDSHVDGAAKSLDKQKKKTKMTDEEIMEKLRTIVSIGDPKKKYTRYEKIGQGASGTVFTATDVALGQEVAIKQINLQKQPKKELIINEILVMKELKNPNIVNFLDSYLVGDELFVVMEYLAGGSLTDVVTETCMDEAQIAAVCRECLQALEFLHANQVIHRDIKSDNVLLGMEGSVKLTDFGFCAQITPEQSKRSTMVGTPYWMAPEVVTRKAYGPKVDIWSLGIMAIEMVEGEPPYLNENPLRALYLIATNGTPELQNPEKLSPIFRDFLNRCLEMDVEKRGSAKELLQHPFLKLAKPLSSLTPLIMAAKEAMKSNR
For assay [5] the target is unchanged. As to conditions: at 1 µM.
For assay [6], the target named is Serine/threonine-protein kinase PAK 3 (Homo sapiens) (UniProt O75914). Conditions: at 0.1 µM.
Sequence of Serine/threonine-protein kinase PAK 3 (Homo sapiens) (O75914 whole entry, looked up): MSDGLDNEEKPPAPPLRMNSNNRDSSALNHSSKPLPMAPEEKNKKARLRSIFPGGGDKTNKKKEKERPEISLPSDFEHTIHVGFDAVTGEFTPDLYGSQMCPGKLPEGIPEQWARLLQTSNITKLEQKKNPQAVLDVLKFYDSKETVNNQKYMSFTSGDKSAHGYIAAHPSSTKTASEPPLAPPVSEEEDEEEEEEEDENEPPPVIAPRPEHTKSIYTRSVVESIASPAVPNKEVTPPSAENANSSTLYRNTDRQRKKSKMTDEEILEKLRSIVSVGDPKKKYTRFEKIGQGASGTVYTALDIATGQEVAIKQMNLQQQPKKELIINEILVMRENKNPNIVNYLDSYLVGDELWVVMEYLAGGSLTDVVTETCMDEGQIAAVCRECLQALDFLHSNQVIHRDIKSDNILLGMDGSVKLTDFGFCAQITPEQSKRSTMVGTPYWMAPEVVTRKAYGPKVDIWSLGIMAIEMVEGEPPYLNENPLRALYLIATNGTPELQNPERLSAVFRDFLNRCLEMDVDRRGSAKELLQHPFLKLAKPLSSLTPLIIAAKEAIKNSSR
The target is the same in assay [7]. Conditions: at 1 µM.
For assay [8], the target named is Serine/threonine-protein kinase PAK 5 (Homo sapiens) (UniProt Q9P286). As to conditions: at 1 µM.
Sequence of Serine/threonine-protein kinase PAK 5 (Homo sapiens) (Q9P286 whole entry, looked up): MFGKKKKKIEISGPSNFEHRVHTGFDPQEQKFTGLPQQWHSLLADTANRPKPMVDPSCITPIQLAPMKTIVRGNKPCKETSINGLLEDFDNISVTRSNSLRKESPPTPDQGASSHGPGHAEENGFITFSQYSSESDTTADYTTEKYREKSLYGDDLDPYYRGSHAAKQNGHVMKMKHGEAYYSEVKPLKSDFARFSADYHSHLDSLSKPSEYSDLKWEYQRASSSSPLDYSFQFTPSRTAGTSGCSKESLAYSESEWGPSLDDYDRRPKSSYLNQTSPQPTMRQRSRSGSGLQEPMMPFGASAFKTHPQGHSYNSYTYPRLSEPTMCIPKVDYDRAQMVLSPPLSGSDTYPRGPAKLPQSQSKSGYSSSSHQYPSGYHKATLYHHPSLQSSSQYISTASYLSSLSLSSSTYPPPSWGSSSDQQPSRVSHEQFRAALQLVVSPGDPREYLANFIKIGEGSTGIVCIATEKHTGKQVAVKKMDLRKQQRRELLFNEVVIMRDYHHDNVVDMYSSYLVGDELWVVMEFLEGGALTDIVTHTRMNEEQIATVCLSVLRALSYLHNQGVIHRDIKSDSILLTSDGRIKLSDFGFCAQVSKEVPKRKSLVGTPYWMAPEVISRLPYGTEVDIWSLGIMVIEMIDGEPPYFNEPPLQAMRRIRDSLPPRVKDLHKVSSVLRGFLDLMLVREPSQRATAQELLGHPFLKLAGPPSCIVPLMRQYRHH
Assay [9] concerns the target Serine/threonine-protein kinase PAK 6 (Homo sapiens) (UniProt Q9NQU5). As to conditions: at 0.1 µM.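 Also: mean PAK6 inhibition reported from the GSK PKIS screen.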
The target of assay [10] is Serine/threonine-protein kinase PAK 5 (Homo sapiens) (UniProt Q9P286). As to conditions: at 0.1 µM.

Sequence of Serine/threonine-protein kinase PAK 6 (Homo sapiens) (Q9NQU5 whole entry, looked up): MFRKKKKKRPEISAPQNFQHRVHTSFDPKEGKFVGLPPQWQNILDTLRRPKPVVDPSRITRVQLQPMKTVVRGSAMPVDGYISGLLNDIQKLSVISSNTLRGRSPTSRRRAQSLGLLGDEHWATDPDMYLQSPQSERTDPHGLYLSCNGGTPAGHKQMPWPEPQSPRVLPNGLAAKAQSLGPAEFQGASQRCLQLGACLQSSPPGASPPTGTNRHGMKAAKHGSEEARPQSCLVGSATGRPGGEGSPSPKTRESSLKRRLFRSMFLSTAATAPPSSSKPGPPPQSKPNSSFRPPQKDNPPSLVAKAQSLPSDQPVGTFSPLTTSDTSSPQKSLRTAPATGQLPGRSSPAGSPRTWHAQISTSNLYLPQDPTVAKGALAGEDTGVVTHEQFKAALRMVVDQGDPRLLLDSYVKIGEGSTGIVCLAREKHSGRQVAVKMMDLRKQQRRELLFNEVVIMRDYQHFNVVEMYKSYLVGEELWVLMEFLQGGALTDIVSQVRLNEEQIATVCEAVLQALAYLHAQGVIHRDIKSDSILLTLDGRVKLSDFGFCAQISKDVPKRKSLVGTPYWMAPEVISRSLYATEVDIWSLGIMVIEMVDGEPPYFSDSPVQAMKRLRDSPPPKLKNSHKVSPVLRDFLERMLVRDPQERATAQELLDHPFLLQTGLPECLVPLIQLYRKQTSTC
Sequence of Serine/threonine-protein kinase PAK 1 (Homo sapiens) (Q13153 whole entry): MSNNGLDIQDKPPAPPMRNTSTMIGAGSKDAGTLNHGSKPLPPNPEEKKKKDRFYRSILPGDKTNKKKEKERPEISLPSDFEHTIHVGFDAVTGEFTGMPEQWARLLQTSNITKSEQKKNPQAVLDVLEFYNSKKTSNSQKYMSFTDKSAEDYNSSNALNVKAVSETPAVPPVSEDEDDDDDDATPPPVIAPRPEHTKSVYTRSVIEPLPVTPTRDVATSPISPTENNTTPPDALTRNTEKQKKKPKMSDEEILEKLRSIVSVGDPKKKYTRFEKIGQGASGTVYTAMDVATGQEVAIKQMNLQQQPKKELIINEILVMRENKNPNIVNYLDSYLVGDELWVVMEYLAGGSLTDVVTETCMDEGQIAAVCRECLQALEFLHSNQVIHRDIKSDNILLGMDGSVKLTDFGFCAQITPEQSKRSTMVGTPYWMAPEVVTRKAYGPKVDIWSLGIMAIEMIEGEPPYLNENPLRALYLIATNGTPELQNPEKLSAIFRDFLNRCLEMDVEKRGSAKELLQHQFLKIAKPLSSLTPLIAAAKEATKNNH
Sequence of Serine/threonine-protein kinase 26 (Homo sapiens) (Q9P289 2-416 limits assumed): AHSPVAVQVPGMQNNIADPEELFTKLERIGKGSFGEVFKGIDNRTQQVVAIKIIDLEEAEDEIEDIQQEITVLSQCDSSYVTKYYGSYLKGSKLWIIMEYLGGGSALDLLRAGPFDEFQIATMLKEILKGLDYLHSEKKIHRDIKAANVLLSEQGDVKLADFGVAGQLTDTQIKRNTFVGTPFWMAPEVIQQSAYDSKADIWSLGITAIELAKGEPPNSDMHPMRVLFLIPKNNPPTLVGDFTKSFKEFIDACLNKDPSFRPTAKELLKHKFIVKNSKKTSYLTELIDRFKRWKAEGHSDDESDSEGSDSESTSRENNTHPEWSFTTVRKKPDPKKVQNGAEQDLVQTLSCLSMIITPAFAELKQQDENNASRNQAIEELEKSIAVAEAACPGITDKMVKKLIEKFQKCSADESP

Broadly, the inhibition is the change of the read-out against control, counted positive when it falls. Take `NS(=O)(=O)c1ccc(NC=C2C(=O)Nc3ccc4ncsc4c32)cc1`: the inhibition amounted to 78.9% in assay [1]; 7.91% in assay [2]; 8.35% in [3]; 2.5% in [4]; 4.68% in assay [5]; 5.33% in assay [6]. Further, the inhibition in assay [7] turned out to be 6.6%; in assay [8] it was 5.11%; in assay [9], 0.36%.

Take `CN(c1ccc(NC(=O)Nc2ccc(OC(F)(F)F)cc2)cc1)c1ccnc(Nc2cccc(S(N)(=O)=O)c2)n1`: the inhibition was -3.21% in assay [1]; 1.61% in assay [2]; -0.37% in [3]; 0.53% in assay [4]; -1.63% in assay [5]; 2.32% in assay [6]. Also, the inhibition in assay [7] was 0.7%; in [10] it was -3.24%; in assay [8] it was 1.16%; in assay [9], -3.33%.

Regarding `COc1cc2ncnc(Nc3ccc(C)c(O)c3)c2cc1OC`, the inhibition is -1.08% in [1]; 6.98% in assay [2]; 7.41% in [3]; 1.81% in assay [4]; 2.35% in [5]; 5.88% in assay [6]. For the same compound, the inhibition is 5.36% in assay [7], 0.51% in [10], 7.08% in assay [8] and -1.14% in assay [9].

`CN(C)CCCn1c(-c2nonc2N)nc2cnccc21`: the inhibition in assay [1] is -1.75%; in [2], 6.36%; in assay [3], 9.52%; in assay [4], 1.48%; in assay [5] it was 2.17%; in assay [6] it was 4.61%. Further, the inhibition is 5.23% in [7], -5.06% in assay [8] and 7.58% in assay [9].

`OCc1ccc(-c2nc(-c3ccccn3)c(-c3ccc4c(c3)OCO4)[nH]2)cc1`: the inhibition in assay [1] is -2.75%; in assay [2] it was 3.25%; in [3] it was 7.25%; in assay [4], 2.61%; in assay [5] it was 2.79%; in assay [6] it was 4.79%. Moreover, the inhibition was found to be 5.17% in assay [7], 1.77% in [10], 0.71% in assay [8] and 3.79% in [9].

On to `N#Cc1cccc(Nc2nccc(-c3cnn4ncccc34)n2)c1`, for which the inhibition in assay [1] was determined as 3.34%; in assay [2], 8.03%; in [3], 7.42%; in assay [4] it was 1.67%; in assay [5], 3.52%; in [6] it was 3.6%. The inhibition in [7] was 5.22%; in assay [10], 0.7%; in assay [8], 12.7%; in [9] it was -4.74%.

As to `O=C(Nc1ccc(Oc2ccc3[nH]c(NC(=O)c4ccco4)nc3c2)cc1)Nc1cc(C(F)(F)F)ccc1F`, the inhibition in assay [1] is 0.33%; in assay [2], -2.95%; in assay [3], -0.15%; in assay [4], 0.17%; in [5], 0.57%; in assay [6], -0.21%. The inhibition in [7] is 0.34%; in assay [10] it was 6.4%; in assay [8], 6.36%; in assay [9] it was 2.79%.

As for `c1ccc(Cc2nc3ccc(Nc4ncnc5ccccc45)cc3[nH]2)cc1`, the inhibition in [1] is -0.26%; in assay [2], 4.28%; in assay [3], 3.15%; in assay [4], 2.47%; in assay [5], 2.26%; in assay [6] it was 3.68%. Besides, the inhibition is 4.32% in assay [7], 5.6% in [10], 7.77% in [8] and -3.41% in assay [9].

Consider `FC(F)(F)c1ccc(-c2nn3ncccc3c2-c2ccnc(Nc3ccc4c(c3)OCCO4)n2)cc1`, for which the inhibition stood at 7.92% in [1]; 4.61% in [2]; 0.84% in assay [3]; 1.32% in assay [4]; 1.42% in assay [5]; 3.69% in [6]. Besides, the inhibition was 4.75% in assay [7], 6.24% in assay [10], 11.3% in assay [8] and 9.3% in assay [9].

For `CN(C)c1cc2c(Nc3ccc4c(cnn4Cc4ccccc4)c3)ncnc2cn1`, the inhibition in [1] is -0.54%; in assay [2], 6.36%; in assay [3], 6.67%; in [4] it was 0.73%; in assay [5], 0.51%; in assay [6], 3.07%. The inhibition was 3.39% in [7], -1.52% in assay [10], -2.02% in assay [8] and 4.32% in [9].

For `ON=C1CCc2cc(-c3nc(C4CCNCC4)[nH]c3-c3ccncc3)ccc21`, the inhibition in [1] was -1.63%; in assay [2] it was 2.01%; in assay [3] it was 2.16%; in [4], -0.65%; in assay [5], -0.29%; in [6], -0.94%. In addition, the values for the inhibition in assay [7] and in assay [9] were -0.23% and 0.23%, respectively.

In the case of `Cc1cc(Cl)cc2c1NC(=O)C2=NNc1ccc(S(N)(=O)=O)cc1`, the inhibition in assay [1] is -0.49%; in [2] it was 0.68%; in [3], 1.71%; in assay [4], 1.05%; in [5], 0.72%; in assay [6], 3.63%. For the same compound, the inhibition is 4.8% in assay [7], -4.18% in assay [10], -1.19% in assay [8] and 2.65% in [9].

In the case of `Nc1nccc(-c2c(-c3ccc(F)cc3)nn3cc(C(F)(F)F)ccc23)n1`, the inhibition was 0.4% in assay [1]; 0.65% in assay [2]; 2.14% in assay [3]; -2.44% in [4]; -1.84% in assay [5]; -0.02% in [6]. The figures for the inhibition in assay [7], in [8] and in assay [9] were -0.21%, -2.91% and 3.48%, respectively.

Take `NS(=O)(=O)c1ccc(Nc2cc(-c3cccc(O)c3)n[nH]2)cc1`: the inhibition in [1] was -4.6%; in assay [2] it was 9.49%; in assay [3] it was 7.81%; in assay [4], 3.22%; in [5], 2.59%; in assay [6], 6.66%. In addition, the inhibition is 6.8% in assay [7], 3.04% in [10], -6.9% in assay [8] and -0.89% in assay [9].

As to `Cc1nc(-c2ccccc2)n2nc(NCCCN3CCOCC3)ncc12`, the inhibition in assay [1] turned out to be 0.4%; in [2], 2.24%; in assay [3], 6.68%; in [4] it was 0.56%; in [5], 0.27%; in [6], 1.98%. The inhibition in assay [7] was 4.33%; in [10] it was 1.91%; in assay [8] it was 1.28%; in assay [9] it was -9.04%.

In the case of `CN(C)C(=O)O[C@@H]1CN[C@@H](C#Cc2cc3ncnc(Nc4ccc(OCc5cccc(F)c5)c(Cl)c4)c3s2)C1`, the inhibition in [1] was 0.17%; in assay [2], 1.48%; in assay [3] it was 2.04%; in [4], 0.43%; in assay [5] it was -0.42%; in [6], 0.58%. Besides, the inhibition was -0.38% in assay [7], -5.8% in assay [10] and 2.87% in assay [9].
